Most compounds without a hit are left out; they make up all but 9% or so of the library.
HttQ103 aggreg = inhibitors of mutant huntingtin aggregate formation in PC12 cells | PC12 HttQ103-GFP aggregates, Acumen cytometry, 40 h | Potency, µM (top dose mostly 46.1 µM), inactives show top-dose activity change, negative = inhibition, most hits filed as inhibitors | 220,000 tested, 1.1% active; further: on the % scale 0 is the no-effect control and ±100 the full control effect; nearly all actives have a fitted effect of over 60% in size
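Aggregate formation scored by laser-scanning cytometer (488 excitation, 500–530 emission) in lysed PC12 cells expressing Q103-GFP after 100 nM tebufenozide induction; library tested in dose series, with ATPLite reagent added in the multiplex.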
HTT ATP protect = Huntington cell model cytoprotection by ATP luminescence. PC12 HTT-Q103 induced, cytoprotection, ATP luminescence, 40 h. Potency, µM (top dose mostly 56.4 µM), for inactives: cytoprotection (ATP increase), usual class: activators. 230,000 tested, 0.14% active; further: % of control where 0% means no effect; nearly all actives have a fitted effect of over 45% in size
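Cells were plated at 1500 per well in phenol red-free DMEM with 5% equine and 5% calf serum. Tebufenozide (100 nM final) and compounds were added, then ATPlite reagent, and luminescence was read.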
HPGD inh = blocks human HPGD enzyme activity; 150,000 tested, 4.3% active; purified HPGD, NADH fluorescence kinetic, PGE2 substrate; Potency, µM, without a hit: top-dose activity change, negative = inhibition, most hits filed as inhibitors; AID 894; active means well fitted inhibition curve with a large enough effect, not every such curve was filed as active; inconclusive means small, poorly fitted or top-dose-only effect, or another doubt; inactive means no such curve, though single readings can be large or run the other way; further: on the % scale 0 is the no-effect control and ±100 the full control effect
Target sequence (P15428 whole entry, looked up): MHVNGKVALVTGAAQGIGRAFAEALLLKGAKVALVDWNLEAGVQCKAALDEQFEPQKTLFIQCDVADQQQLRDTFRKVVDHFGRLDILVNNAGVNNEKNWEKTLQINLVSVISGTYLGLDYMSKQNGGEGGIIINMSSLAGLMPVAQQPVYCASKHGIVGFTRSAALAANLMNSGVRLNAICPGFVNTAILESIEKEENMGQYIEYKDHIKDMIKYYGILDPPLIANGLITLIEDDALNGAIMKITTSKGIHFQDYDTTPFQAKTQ
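20 nM HPGD preincubated 15 min at room temperature with compound in 50 mM Tris-HCl pH 8, 0.01% Tween 20. Started with 1 mM NAD+ and 30 uM prostaglandin E2; NADH fluorescence (360/450 nm) read 5 times over 30-s intervals, last minus first.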
KinaseGlo FLuc = blocks Kinase-Glo luciferase, a counter-screen artifact | Q27757 | Kinase-Glo luciferase, ATP luminescence, 8 min | Potency, µM (top dose mostly 38.3 µM), for the others: at the top dose activity change, negative = inhibition, usual class: inhibitors | 200,000 tested, 0.28% active | AID 1379; further: on the % scale 0 is the no-effect control and ±100 the full control effect; nearly all actives have a fitted effect of over 60% in size
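Compounds were added to a substrate mix at pH 7.2 (50 mM imidazole, 10 uM ATP, within the enzyme's linear range), followed by Kinase-Glo detection reagent; luminescence was measured after 8 minutes at ambient temperature.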
ALDH1A1 inh = blocks purified human ALDH1A1 activity. Purified ALDH1A1, NADH fluorescence, propionaldehyde substrate. Potency, µM (titrated, usually from 75.3 µM), without a hit: at the top dose activity, negative = inhibition, actives largely listed as inhibitors. 220,000 tested, 7.3% active; active means well fitted inhibition curve with a large enough effect, not every such curve was filed as active; inconclusive means small, poorly fitted or top-dose-only effect, or another doubt; inactive means no such curve, though single readings can be large or run the other way;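 further: plate controls were no enzyme wells and a reference inhibitor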
Target sequence (P00352 whole entry, looked up): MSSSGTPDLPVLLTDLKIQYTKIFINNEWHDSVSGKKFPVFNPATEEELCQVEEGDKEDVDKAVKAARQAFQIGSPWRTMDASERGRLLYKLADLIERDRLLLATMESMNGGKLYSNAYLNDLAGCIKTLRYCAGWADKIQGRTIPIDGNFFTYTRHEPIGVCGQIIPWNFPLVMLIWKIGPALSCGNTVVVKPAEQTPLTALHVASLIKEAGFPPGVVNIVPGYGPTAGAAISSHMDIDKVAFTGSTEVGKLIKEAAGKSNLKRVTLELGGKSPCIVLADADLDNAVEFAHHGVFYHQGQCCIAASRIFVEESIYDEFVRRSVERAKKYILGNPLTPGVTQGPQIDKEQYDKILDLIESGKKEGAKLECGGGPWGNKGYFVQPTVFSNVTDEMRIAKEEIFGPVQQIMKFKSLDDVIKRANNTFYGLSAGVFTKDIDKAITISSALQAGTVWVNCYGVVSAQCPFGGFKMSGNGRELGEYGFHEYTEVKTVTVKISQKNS
Lamin A splicing = modulators of lamin A splicing; HeLa LMNA splicing GFP/RFP minigene ratio, 48 h; Potency, µM (series often up to 46.1 µM), for the others: at the highest dose ratio change, negative = inhibition, usual class: inhibitors; 200,000 tested, 0.01% active; active means well fitted inhibition curve with a large enough effect in the signal ratio, with a control signal flat, not every such curve was filed as active; inconclusive means small, poorly fitted or top-dose-only effect, or effect the other way, or a change in a side signal; the % refers to the signal ratio; further: on the % scale 0 is the no-effect control and ±100 the full control effect
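Read-out is the ratio of GFP to DsRed2 object intensity, acquired by 488 nm laser-scanning cytometry on HeLa lamin A-EGFP minigene reporter cells. Compound incubation 48 hrs at 37 °C in Opti-MEM with 2% FBS; DMSO 0.5% final.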
Numbers without * were called inactive; ? = inconclusive; / = not tested or not shown; ! = not active in a repeat; [ ] = remark or other dose. Unless noted, the call rests on the fitted dose curve; in most records, active means well fitted curve in the direction sought with a large enough effect; inconclusive means small, poorly fitted or top-dose-only effect, or another doubt; inactive means no such curve, though single readings can be large; an effect the other way counts as inactive or inconclusive. Potency means the concentration at half of the fitted maximal effect.

SMILES	HttQ103 aggreg	HTT ATP protect	HPGD inh	KinaseGlo FLuc	ALDH1A1 inh	Lamin A splicing
CCCSc1nnc(Nc2ccccc2C)s1	-4%	-17%	-12%	-7%	4%	-3%
COC(=O)c1c(-c2ccccc2Cl)noc1/C=C/N(C)C	-6%	-22%	/	1%	1.3µM*	23%[46 µM]
Cc1ccc(S(=O)(=O)NNC(=S)NC(=O)c2ccc([N+](=O)[O-])cc2)cc1	24%	43%[10 µM]	28µM*	1%	18µM*	4%
CCCc1cc(C(=O)Nc2cccnc2Cl)no1	9%	19%	-5%	10%	-9%	6%
O=C(Nc1ccccc1Cc1ccccc1)c1ccccc1NS(=O)(=O)c1ccc(Cl)s1	2.5µM*	/	-1%	-2%	-2%	?
CCOCCCNC(=O)/C(C#N)=C/c1cc(C)c(O)c(C)c1	22%	-21%	/	2%	10µM*	?
NC(=O)NOCc1ccc(Cl)cc1Cl	3%	-27%	/	2%	1%	/
CCCc1nc2c(=O)n(C)c(=O)nc-2n(C)n1	6.3µM*	-172%	/	-2%	3%	/
C=CCNC(=O)c1ccc(-c2nc(-c3ccc(Cl)c(Cl)c3)cs2)cc1	4%	-35%	-23%	3%	0%	?
Cc1oc2c(c1C(=O)NCc1cccnc1)C(=O)c1ccccc1C2=O	3.5µM*	-97%[10 µM]	/	/	-1%	/
COc1ccc(/C=C/C(=O)OCc2csc(-c3ccccc3)n2)cc1OC	-2%	9%[10 µM]	?	-1%	?	-7%
COc1ccccc1/C=C1\SC(=S)N(CC(=O)Nc2nnc(C)s2)C1=O	7%	-32%	/	-2%	4%	?
O=C(COc1nnnc2ccccc12)N1CCCc2ccccc21	4.5µM*	13%[10 µM]	4%	2%	-3%	11%
CCCC1Cc2[nH]c(=O)c(C#N)cc2CO1 (configuration not stated)	-2%[9.22 µM]	5%[10 µM]	/	/	/	/
Clc1ccccc1-c1nnc2n1CCCCC2	-20%[9.22 µM]	4%[10 µM]	/	/	/	/
CC(/C=C1\N=C(SCc2ccccc2)SC1=O)=C\c1ccccc1	25%	/	-19%	5%	22µM*	1%
COc1ccc(C(C)=O)cc1COC(=O)CNC(=O)c1cc(C)cc(C)c1	8%	-8%[1.9 µM]	-13%	3%	7.9µM*	-2%
O=C(COC(=O)c1cccc(Cl)c1Cl)NCCN1C(=O)CSC1=O	-8%	30%[10 µM]	-11%	0%	0%	1%
O=[N+]([O-])C1=CC=C2C(=NC3(CCCCC3)N2O)C1=NCCc1ccccc1	-2%	-21%	/	?	-13%	/
Cc1cc(=O)[nH]c(S/C=C/c2ccccc2)n1	4%	-83%	20µM*	?	-5%	-7%
O=c1oc2cc(Br)ccc2n1CSC1=NCCS1	?	10%	22µM*	-7%	?	?
Cc1ccccc1NC(=O)CSc1ccc(-c2ccco2)nn1	6%	11%[10 µM]	-12%	2%	?	-6%
C=Cc1ccc(C=C)cc1	/	0%	-4%	/	14µM*	/
COc1ccc(C(=O)NCC(=O)NCC(=O)OCC(=O)c2cccs2)cc1	5%	/	-12%	8%	16µM*	4%
O=C(CP(=O)(c1ccccc1)c1ccccc1)N/N=C/c1cc(Br)cc(Br)c1O	11µM*	?	0.14µM*	2%	-2%	?
SMILES	HttQ103 aggreg	HTT ATP protect	HPGD inh	KinaseGlo FLuc	ALDH1A1 inh	Lamin A splicing
O=C(/C(=C/c1ccccc1)c1ccccc1)N1CCCCC1	12%	-9%	0.71µM*	-1%	4%	-5%[0.0737 µM]
COc1ccc(O)c(/C=N/n2c(-c3ccco3)csc2=Nc2cccnc2)c1	-12%	34%[10 µM]	-7%	-1%	-2%	-4%
CCCCCn1c(=O)[nH]c2cc(C(=O)NCc3ccccn3)ccc2c1=O	14%	-24%	/	-4%	13µM*	-12%[46 µM]
O=S(=O)(c1cnc(Cl)c(Br)c1)N1CCc2ccccc21	-4%[9.22 µM]	-2%[10 µM]	/	/	2.8µM*	/
O=C(/C=N/NC(=O)c1ccccc1Br)c1ccccc1	-1%	-8%[10 µM]	/	-3%	?	26%[46 µM]
O=C(O)CCCC(=O)Nc1ccc(Cl)cc1	-6%[9.22 µM]	-8%[10 µM]	/	1%	28µM*	/
O=C(NCc1ccc2c(c1)OCO2)c1cc(-c2ccccn2)nc2ccccc12	-18%	-11%[10 µM]	/	-1%	1.3µM*	?
CCC(Sc1nc2ccc(N)cc2s1)C(=O)Nc1nccs1 (configuration not stated)	3%	6%	25µM*	-1%	7.9µM*	0%
COc1ccc(NC(=O)c2cc(Cl)ccc2NC(=O)c2ccco2)c(OC)c1	6%[9.22 µM]	-6%	-22%	6%	-4%	8%
O=C1c2ccccc2CC1Sc1nnc(-c2ccccn2)o1 (configuration not stated)	-10%	-10%[10 µM]	?	5%	3.2µM*	10%
CCCCCCCCSc1nnc(CSc2nc3nc(C)cc(C)n3n2)o1	22µM*	-40%	-21%	-1%	0%	10%
COc1ccc(CCn2c(=S)[nH]c3cc(C(=O)NCc4ccco4)ccc3c2=O)cc1OC	16%	-48%	?	5%	0.05µM*	9%
COc1cc(OC)c(NC(=O)NCc2cccn2Cc2ccccc2)cc1Cl	/	/	/	/	/	13%[46 µM]
CCOC(=O)C1=C(C)NC2=C(C1c1ccc([N+](=O)[O-])cc1)S(=O)(=O)c1ccccc12 (configuration not stated)	15%	6%	-24%	25%	2.5µM*	?
Cc1sc(NC(=O)C2CCCCC2)c(C#N)c1-c1ccccc1	18%	-9%	-19%	1%	?	-9%
CC1(C)CC(=O)C=C(OC(=O)c2ccc(Cl)cc2)C1	11%	4%[10 µM]	14µM*	5%	7%	-4%
O=C(CNC(=O)c1ccccc1)Nc1ccsc1C(=O)O	-16%	-6%	/	6%	-9%	/
Cc1noc(C)c1S(=O)(=O)N1CCCC(C(=O)N2CCc3ccccc3C2)C1 (configuration not stated)	-6%	-24%	-16%	1%	?	-17%
O=C(/C=C/c1ccc(O)cc1)c1ccc(O)cc1O	-7%	?	-16%	-3%	5%	?
Cc1cccc2c(C(=O)Nc3ccc(Br)cc3)cc(-c3ccccn3)nc12	9%	2%[10 µM]	/	-2%	?	/
O=C(OCN1C(=O)c2ccccc2C1=O)c1ccc2c(=O)n3c(nc2c1)CCC3	/	-19%[10 µM]	/	/	/	/
CCN1C(=O)/C(=C\C=C2/C=CC=CN2CC)SC1=S	30%	/	-4%	?	25µM*	3%

Assay outcomes: PubChem, National Center for Advancing Translational Sciences (NCATS)
